# D3 ag = D3 dopamine receptor (human) agonism; P35462; D3R DiscoveRx beta-arrestin cells, luminescence, 90 min; max activation, %; hit rate 0.58% among 410,000; AID 652048; in the data active = max activation above about 30%
#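 Cells at 1500/well, incubated overnight, then treated with pinned compounds (dopamine as control) for 90 min at 37 degrees C. DiscoveRx reagent added for 30 - 60 minutes at room temperature; luminescence read.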
# DRD3 antagonist = blocks the human D3 dopamine receptor. D3R cells, DiscoveRx beta-arrestin luminescence, antagonist mode; hits give low values. max response, negative = inhibition, %. hit rate 2.5% among 360,000. AID 652054; in the data active = max response below about -50%; inconclusive = no clear call, values can overlap the other calls
#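 Cells expressing the human receptor were seeded at 1500 cells/well, incubated overnight at 37 degrees C in 5% CO2, then exposed to library compounds with dopamine controls for 90 minutes at 37 degrees C before luminescent detection.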
# Chronic BCR inh = chronic active BCR signaling inhibition | hit rate 0.05% among 340,000 | Potency, µM (top dose mostly 46.1 µM), most hits filed as inhibitors | ABC-DLBCL IkBa-CBG/CBR reporter, luminescence ratio, 4 h | AID 493014; active = well fitted inhibition curve with a large enough effect in the signal ratio, with a control signal flat, not every such curve was filed as active; inconclusive = small, poorly fitted or top-dose-only effect, or effect the other way, or a change in a side signal; the % refers to the signal ratio
#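 TMD8 human ABC-DLBCL cells with doxycycline-inducible IκBα–green luciferase fusion and unfused red luciferase, in 0.5% FBS medium; compounds up to 46 uM, 4 h at 37C. Green/red luminescence ratio, filter-overlap corrected, fitted to concentration-response curves.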
# D1 PAM = enhances dopamine response at the human D1 receptor; hit rate 0.036% among 360,000; P21728; potentiation, % at 10 µM; HEK293 TREx D1 cells, calcium flux, dopamine EC20 potentiation; in the data active = potentiation above about 30%
# Target sequence (P21728 whole entry, looked up): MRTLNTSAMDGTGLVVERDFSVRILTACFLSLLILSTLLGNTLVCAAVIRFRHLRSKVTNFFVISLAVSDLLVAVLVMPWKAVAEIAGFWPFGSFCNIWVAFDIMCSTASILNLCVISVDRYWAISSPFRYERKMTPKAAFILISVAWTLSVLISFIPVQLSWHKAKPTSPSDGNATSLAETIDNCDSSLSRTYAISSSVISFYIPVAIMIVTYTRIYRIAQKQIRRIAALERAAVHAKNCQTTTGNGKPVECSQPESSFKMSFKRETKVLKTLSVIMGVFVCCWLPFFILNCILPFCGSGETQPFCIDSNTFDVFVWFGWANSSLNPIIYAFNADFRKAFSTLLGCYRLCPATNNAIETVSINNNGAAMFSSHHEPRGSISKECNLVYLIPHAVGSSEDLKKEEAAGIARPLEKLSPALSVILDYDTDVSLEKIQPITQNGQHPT
# D1 antagonist = human D1 dopamine receptor antagonism. HEK293 TREx D1 cells, calcium flux, dopamine EC80; hits give low values. activity change, negative = inhibition, % at 10 µM. hit rate 3.2% among 360,000; in the data active = activity change below about -30%
#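 Allosteric or orthosteric antagonism assessed as attenuation of the calcium response to EC80 dopamine, added 180 s after compound, in induced HEK293 Trex D1 cells loaded with no-wash calcium dye.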
# D1 agonist = human D1 receptor agonism | HEK293 T-REx D1 cells, calcium flux, agonist mode | activation, % at 2 µM | hit rate 1% among 360,000; in the data active = activation above about 30%
#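 Agonism was scored from calcium flux recorded over 180 s (1 read/s) after pintool compound addition, following a 10-cycle baseline. Cells were inducible force-coupled HEK293 TREx D1, plated overnight at 30 C and loaded with no-wash calcium dye.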
# Hits are given with their value; . = inactive; ? = inconclusive; / = not tested or not shown; ! = a repeat was not active. Compounds with a hit are over-represented: about 6% of the library has one in this group of screens.
SMILES,D3 ag,DRD3 antagonist,Chronic BCR inh,D1 PAM,D1 antagonist,D1 agonist
CN(C)c1ccc(CNC(=O)C2CCN(S(=O)(=O)c3ccc4c(c3)oc(=O)n4C)CC2)cc1,.,.,.,.,.,.
COc1ccc(-c2noc(N3CCC(C(=O)NCc4ccccc4Cl)CC3)n2)cc1,.,.,.,.,-47,.
Cn1cc(S(=O)(=O)N2CCCCC2)cc1C(=O)Nc1cccc(C#N)c1,.,/,/,.,.,.
O=S(=O)(c1ccc2ccccc2c1)N1CCN(Cc2ccccn2)CC1,.,.,.,.,.,51
Cc1ccc(-n2ncc3c(NCCc4ccccc4)ncnc32)cc1,.,/,?,.,-49.9,.
COc1ccc2cc1Oc1ccc(cc1)C[C@H]1c3cc(c(OC)cc3CCN1C)Oc1c(OC)c(OC)cc3c1[C@H](C2)N(C)CC3,.,.,?,.,.,.
CC(C)(C)c1ccc(C(=O)NCCC(=O)NCc2ccc(F)cc2)cc1,.,.,/,/,/,/
CCC(C(=O)NCCc1cc(OC)ccc1OC)n1nc(C)c2c(C)n(-c3ccccc3)nc2c1=O (configuration not stated),.,/,/,.,.,.
O=C(Cn1ncc2c(=O)oc3ccccc3c21)NCc1ccccc1Cl,.,/,/,.,.,.
Cc1ccc(/C=C/c2onc(C)c2S(=O)(=O)N2CCC(C(=O)N3CCN(c4cccc(C)c4)C(C)C3)CC2)cc1 (configuration not stated),.,/,/,.,.,.
CC(C)(C)OC(=O)NCc1nnc(C(C(=O)OCc2ccccc2)c2ccccc2)s1 (configuration not stated),/,/,/,.,.,.
Cc1ccccc1N(C(=O)Cn1nnc(-c2ccc(F)cc2)n1)C(C(=O)NC(C)(C)C)c1ccncc1 (configuration not stated),.,.,.,.,-35,.
Cc1cc(Br)ccc1OCCCCNC(C)(C)C,.,-66,?,.,.,.
Cc1ccc2oc(=O)c3cnn(CC(=O)NCCC(C)C)c3c2c1,.,.,.,.,-37.3,.
Cc1cc(C)n2nc(SCC(=O)N/N=C/c3ccccn3)nc2n1,.,.,.,.,-36,.
COc1ccc(N(C(=O)c2ccco2)S(=O)(=O)c2cccs2)cc1,.,.,.,.,.,.
OCCNCc1cc(Br)ccc1OCc1ccc(Cl)cc1Cl,.,.,.,.,.,38
COc1ccc(S(=O)(=O)NCc2ccc3c(c2)OCO3)cc1C,.,.,?,.,-87,.
Nc1cc(=O)[nH]c(SCC(=O)N2CCN(S(=O)(=O)c3ccc4ccccc4c3)CC2)n1,.,.,.,.,.,.
O=C(NCc1ccccn1)c1cc2cc(Br)ccc2oc1=O,.,.,?,.,-68,.
Cc1ccc(S(=O)(=O)N2CCC(=O)N(CCOC(=O)Nc3ccccc3C)CC2)cc1,.,.,.,.,-31.0,.
Cc1ccc2[nH]c3c(c2c1)CN(C(=O)CN1CCN(Cc2ccc4c(c2)OCO4)CC1)CC3,.,.,?,.,-35,42
O=C(O)c1ccc(CSc2nnc(-c3ccco3)o2)cc1,.,.,18µM,/,.,.
COc1ccc(CCNC(=O)C(=O)NN=C2CCCCCCC2)cc1OC,.,.,?,.,-74,.
Cc1ccc(CNC(=O)CN2CCN(Cc3ccc(C)cc3)C2=O)cc1,.,.,?,.,.,.
SMILES,D3 ag,DRD3 antagonist,Chronic BCR inh,D1 PAM,D1 antagonist,D1 agonist
O=C(CCSCCc1ccccn1)Nc1ccc(Cl)cn1,.,-61.8,.,.,.,.
COC(=O)CCCC1=CC2=CC(=O)C(C)(OC(=O)c3cccs3)C(=O)C2=CN1CCCCO (configuration not stated),.,.,.,.,.,.
CCc1ccc(NC(=O)Cn2c(=O)c3cccn3c3ccccc32)cc1,.,.,?,.,.,.
CCOC(=O)C1=C(O)c2ccccc2C(=O)/C1=C\c1ccc(C)cc1,.,.,?,.,.,34
CCOc1ccc(S(=O)(=O)NC2CCCCCC2)cc1,.,.,.,.,.,.
CO/N=C/c1ccc(Sc2ccc(C)cc2)c([N+](=O)[O-])c1,.,.,.,.,.,.
CC(C)CC1NC(=O)N(CC(=O)NC2CCCc3ccccc32)C1=O (configuration not stated),.,.,.,.,-36,.
C/C(=N\NC(=O)c1cc(C)nc2ccccc12)c1cccs1,.,.,.,.,.,.
COC(=O)CNC(=O)CSc1nnc(-c2ccc(OC)cc2)n1CC(C)C,.,.,.,.,-33.6,.
Cc1c(N)cccc1[N+](=O)[O-],.,.,.,.,/,.
CCOC(=O)c1c(NC(C)=O)sc2c1CCN(Cc1ccccc1)C2,.,.,.,.,.,.
CCCCOc1ccc(C(=O)NCCc2cccs2)cc1,/,/,?,.,-32,.
C/C=C(\C)CN1CCN(c2cc(C)ccc2C)CC1,.,-86,?,.,.,.
O=C(Nc1ccncc1)c1ccc(Cl)c(S(=O)(=O)N2CCCCC2)c1,.,.,.,.,-38.6,.
Cc1[nH]c2ccc(C(=O)N3CCN(c4ccccc4F)CC3)cc2c1C,.,/,/,.,.,.
COc1cc(C(=O)NNC(=S)NC(=O)c2ccc(F)cc2)cc(OC)c1OC,.,.,?,.,.,44
CCc1cccc(NC(=O)c2cc3c(=O)oc4ccc(C)cc4c3s2)c1,.,/,/,.,.,.
CCOC(=O)c1[nH]cnc1C(=O)NC1CCN(C(=O)OC(C)(C)C)CC1,33.8,.,?,.,/,.
O=C(CNC(=O)c1ccccc1F)OCc1nc2ccccc2s1,.,.,.,.,.,.
Cc1ccc(S(=O)(=O)N2[C@@H](c3ccc(C(C)(C)C)cc3)C(C(=O)O)=CC[C@H]2c2ccc(Cl)cc2)cc1,.,.,?,/,/,/
COC(=O)c1ccc(NC(=O)CC2C(=O)N(c3ccccc3)C(=O)N2Cc2ccc(F)cc2)cc1 (configuration not stated),.,/,/,.,.,.
O=[S+]([O-])(c1ccc2nsnc2c1)N1CCN([S+](=O)([O-])c2c(F)cccc2F)CC1,/,/,/,.,.,.
O=C(Nc1nnc(-c2ccc(Cl)cc2)o1)C1CCCCC1,.,.,?,.,.,.
CCOC(=O)C1(CCc2ccccc2)CCN(Cc2ccc(C(=O)OC)cc2)CC1,.,-69.5,.,.,.,.
O=C(NCc1ccccc1)c1cnc2sc(N3CCCC3)nn2c1=O,.,/,/,.,.,.
SMILES,D3 ag,DRD3 antagonist,Chronic BCR inh,D1 PAM,D1 antagonist,D1 agonist
CN1CCCN(c2ncnc3scc(-c4ccc(F)cc4)c23)CC1,.,.,.,.,.,.
Cc1ccc(-c2cc(C(=O)NCc3ccccc3)c3c(-c4ccc(C)cc4)[nH]nc3n2)cc1,.,/,/,.,.,.
COc1ccc(-c2ccc3oc(-c4ccc(OC)cc4)c(-c4ccc(OC)cc4)c3c2)cc1,71.8,.,/,/,/,/
O=C(COCc1cc(-c2ccc(F)cc2)on1)Nc1cc(F)ccc1F,.,/,?,.,.,.
COc1ccc(CNc2ncnc3c2nnn3C)cc1,.,/,.,.,/,.
COc1ccc(S(=O)(=O)NCc2ccc3c(c2)OCO3)cc1OC,.,.,.,.,-55,.
COc1ccc(S(=O)(=O)N2CCC(N3CCCCC3)CC2)cc1,.,.,.,.,.,.
